Measurements as given in PubChem BioAssay AID686940 (The Scripps Research Institute Molecular Screening Center, 2013).
Hit rate of the full screen: of about 370,000 compounds, about 2,600 (0.7%) were called active. Many of the other results were omitted from the sample, so actives are more common in it than they were. Unmarked numbers belong to inactive results.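 Rule for the calls: active = inhibition above a per-plate cutoff, mean inhibition of test wells between control levels plus 3 SD (cut at about 38% in these data); inactive = the rest.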

Biological target: COUP transcription factor 2 (Homo sapiens) (UniProt P24468)
Sequence (P24468 whole entry, looked up): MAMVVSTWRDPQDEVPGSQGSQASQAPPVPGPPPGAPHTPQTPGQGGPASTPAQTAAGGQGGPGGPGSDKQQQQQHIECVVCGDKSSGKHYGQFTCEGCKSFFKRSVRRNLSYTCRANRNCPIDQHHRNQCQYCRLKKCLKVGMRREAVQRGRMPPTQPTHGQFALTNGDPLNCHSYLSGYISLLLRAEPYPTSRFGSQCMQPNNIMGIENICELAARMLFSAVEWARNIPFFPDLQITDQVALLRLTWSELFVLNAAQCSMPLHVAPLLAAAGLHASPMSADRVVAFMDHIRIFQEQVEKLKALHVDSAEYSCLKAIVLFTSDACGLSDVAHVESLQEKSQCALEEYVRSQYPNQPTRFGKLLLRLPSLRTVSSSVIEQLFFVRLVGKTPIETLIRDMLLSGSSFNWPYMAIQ
Assay: NR2F2 transcriptional activity inhibitors, primary screen, cell-based, luciferase reporter, HEK293T, luminescence (AID 686940);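 note: cells cotransfected with COUP-TFII expression vector driving the NGFI-A reporter; 0% = median of COUP-TF2 test wells and 100% = reporter-only cells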
Settings: HEK293T NGFI-A luciferase reporter, at 8.6 µM, hits give high values

Compared with Cc1ccc(NC(=O)COc2coc(CN3CCc4ccccc4C3)cc2=O)cc1Cl, CCc1ccccc1OCC(=O)Nc1ccc(C)c(S(=O)(=O)N2CCCCCC2)c1 is higher in inhibition: 8.3% for the first, 16.9% for the second.

Going from C=CCOC/C=C/C#CCN(CC=C)Cc1ccc(OC)cc1OC to CCOC(=O)CNc1nc(Cl)nc(Nc2ccc(OC)cc2OC)n1, the inhibition rises from -4.38% to 9.09%.

Compared with CC1(C)CC2CC(C)(CN2c2ncnc3ccc(Br)cc23)C1 (stereo not drawn), COCC(C)n1c(SCC(=O)NC2CCCCC2C)nc2ccccc2c1=O (stereo not drawn) is lower in inhibition: 16.5% for the first, 1.47% for the second.

Compared with O=C(Nc1cccc(Cl)c1)OC1CC2CC1[C@H]1CCCCN1[C@H]2Cc1ccccc1 (stereo partly drawn), COC(=O)[C@]12C[C@H](CC(=O)NCC34CC5CC(CC(C5)C3)C4)C(=O)N(Cc3ccc(Cl)cc3Cl)C1=C[C@H](COCc1ccccc1)O[C@@H]2C is lower in inhibition: 14.6% for the first, -8.65% for the second.

Compared with O=C(Nc1ccc(N2CCOCC2)c(Cl)c1)c1ccc(S(=O)(=O)N2CCOCC2)cc1, COc1ccc(C(=O)Nc2cc(S(=O)(=O)N3CCCC3)ccc2Cl)cc1 is lower in inhibition: 6.88% for the first, 1.63% for the second.

Going from COC(=O)[C@@]12CCCCC3=C1N(CCC3)C(=O)[C@H]2CC(=O)NCc1cccc2ccccc12 to CCCCNC(=O)C[C@H]1C(=O)N(Cc2ccc(OC)cc2)C2=CCCC[C@@]21C(=O)OCC, the inhibition rises from -8.73% to 7.45%.

Compared with Cc1c[nH]c2cccc(-c3ccc(Cl)cc3)c12, CCCOc1ccc(Oc2c(Cl)cnn(Cc3cccc4ccccc34)c2=O)cc1 is higher in inhibition: 1.03% for the first, 3.48% for the second.

First: COc1cccc(/C=C2\CC3(OC(C)=O)CCCN2C3)c1 (stereo not drawn)
Second: COc1ccc(/C=C2\CC3(OC(C)=O)CCCN2C3)cc1 (stereo not drawn)
The inhibition of the first is lower: -14.3% for the first, -13.1% for the second.

Going from CC(=O)N1CCCN(C2=Nc3ccccc3Sc3ccccc32)CC1 to O=C(CNS(=O)(=O)c1ccccc1F)N1CCN(c2ccccn2)CC1, the inhibition rises from -4.52% to 8.7%.

Compared with Cc1cc(C(=O)CSc2nc(N)cc(=O)[nH]2)c(C)n1-c1cccc(F)c1, Cc1cc(C(=O)COc2ccccc2Cl)c(C)n1C1CC1 is lower in inhibition: 27.2% for the first, -24.6% for the second.

First: COC(=O)[C@]12C[C@H](CC(=O)N3CCN(C(=O)C4CC4)CC3)C(=O)N(CCC3=CCCCC3)C1=C[C@H](C(C)C)O[C@@H]2C1CC1
Second: COC(=O)c1cc(S(=O)(=O)N2CCN(C(=O)C3CCCO3)CC2)cn1C (stereo not drawn)
The inhibition of the first is higher: 5.77% for the first, -3.24% for the second.

Compared with CC(C)C(C#CC1CC1)N(Cc1ccc2c(c1)OCO2)C(N)=NC(=O)/C=C/c1cccc(C(F)(F)F)c1 (stereo not drawn), O=C(c1ccco1)N(Cc1nc2ccccc2c(=O)[nH]1)C1CCCC1 is lower in inhibition: -0.2% for the first, -0.35% for the second.

Compared with CCCOc1ccc(Cc2c(O)nc(SC)[nH]c2=O)cc1C, COc1ccccc1CCNC(=O)C1CCN(c2nc(C)cc(C)n2)CC1 is lower in inhibition: 17.2% for the first, 1.51% for the second.

Compared with Fc1ccc2nc(COCc3nc4ccc(F)cc4[nH]3)[nH]c2c1, COc1cc(C(=O)NCc2nnc(SCC(=O)Nc3nc4ccc(C)cc4s3)o2)cc(OC)c1OC is higher in inhibition: -29.3% for the first, -8.42% for the second.

Going from CN1[C@H](Cc2ccccc2)COc2cccc(N3CCSCC3)c2S1(=O)=O to C[C@@H]1COc2cccc(N3CCCC3)c2S(=O)(=O)N1C, the inhibition falls from 5.38% to -14.7%.

First: COc1cc(C(=O)NCC(=O)N2CC=C(c3ccccc3)CC2)cc(OC)c1OC
Second: COc1ccccc1C(=O)NC1CCCCN(C(C)C)C1=O (stereo not drawn)
The inhibition of the first is higher: 9.83% for the first, 2.43% for the second.

First: CC1CCN(c2ccc(C(=O)O)cc2NS(=O)(=O)c2ccc(Br)s2)CC1
Second: COC(=O)[C@]1(C#N)CC(=O)N(CC2CCCCC2)[C@@H]1c1ccccc1
The inhibition of the first is higher: -3.26% for the first, -5.14% for the second.

Compound CCn1c2ccccc2c2cc(NC(=O)CSc3nnc(-c4ccccc4)n3-c3ccc(C)cc3)ccc21 has an inhibition of 22.1%.

With Cc1ccccc1OCC(=O)Nc1ccc(N2CCN(C(=O)C(C)C)CC2)c(Cl)c1 the inhibition was 40.9% (active).
In the case of COc1ccc(Nc2ncnc3ccc(Br)cc23)c(OC)c1, the inhibition is reported as 39.9% (active).
With COc1ccc(C(=O)Nc2nc(-c3ccc(S(=O)(=O)N4CCOCC4)cc3)cs2)cc1 the inhibition was 70.8% (active).
In the case of Cc1cc(C(=O)COC(=O)C2CC2)c(C)n1-c1ccc(F)cc1, the inhibition is reported as 56.4% (active).
CCCOc1ccc(Cc2c(Cl)nc(SC)nc2NC)cc1 was tested, and the inhibition was 46.9% (active).
In the case of CN(c1ccc2nc3ccccc3c(=O)n2n1)C1CCCCC1, the inhibition is reported as 88.6% (active).
With CCn1c(CNC(=O)c2cc(OC)c(OC)c(OC)c2)cc2cc(C)ccc21 the inhibition was 41.5% (active).
In the case of CN(O)C(=S)c1ccccc1, the inhibition is reported as 43.2% (active).
